# PubChem BioAssay (NCATS)
# Values joined by “and” are separate entries in the source; they are usually repeats but may differ in a detail not shown here. Equal values may be shown once. A number with no mark means an inactive call. Records with an inconclusive call do not appear. Active and inactive are the calls of the source. Unless noted, the call rests on the fitted dose curve; in most records, active means well fitted curve in the direction sought with a large enough effect; inconclusive means small, poorly fitted or top-dose-only effect, or another doubt; inactive means no such curve, though single readings can be large; an effect the other way counts as inactive or inconclusive.
# Experiments:
# [1] = qHTS assay for measurement of the activity of small molecule inhibitors on Zika virus induced Caspase-3 activity in human iPSC derived neural progenitor cells (hNPCs) (AID 1224857); further: % of control where 0% means no effect; nearly all actives have a fitted effect of over 65% in size
# In short: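 Pretreat hNPCs with compound 1 h; infect ZIKV 2 FFU/cell; 6 h 37 C, 5% CO2; Caspase-Glo 3/7, 30 min RT; luminescence; normalize to no-virus and virus-only wells.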
# [2] = qHTS assay for measurement of the activity of small molecule inhibitors on Zika virus induced Caspase-3 activity in human astrocytoma cells (AID 1224859);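 further: plate controls were ZIKV-infected untreated cells for no effect and uninfected cells for full effect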
# In short: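 Human SNB-19 astrocytoma cells in RPMI 1640 with 10% FBS receive compound one hour ahead of Zika virus at 2 FFU/cell. After 6 h infection, caspase-3/7 activity is detected by Caspase-Glo luminescence.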
# [3] = qHTS Screen of the MIPE 4.0 Collection Against Ewings Sarcoma (RDES) (AID 1259252); further: nearly all actives have a fitted effect of over 35% in size; further: potency means the concentration at half of the fitted maximal effect;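 on viability (percent of control): 100% = DMSO-treated cells and 0% = medium-only wells without cells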
# In short: (§1)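 Compound titrations go onto adherent log-phase cells 4 h after seeding, incubate 48 h at 37C, then CellTiter-Glo luminescence reports viability relative to DMSO and cell-free controls.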
# [4] = qHTS Screen of the MIPE 4.0 Collection Against Ewings Sarcoma (TC71) (AID 1259253); further: nearly all actives have a fitted effect of over 40% in size; further: potency means the concentration at half of the fitted maximal effect;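 on viability (% of DMSO): 100% = DMSO-treated cells and 0% = medium-only wells without cells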
# In short: as §1
# [5] = qHTS Screen of the MIPE 4.0 Collection Against Ewings Sarcoma (EW8) (AID 1259255); further: nearly all actives have a fitted effect of over 35% in size; further: potency means the concentration at half of the fitted maximal effect;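 on viability: 100% = DMSO-treated cells and 0% = medium-only wells without cells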
# In short: as §1
# [6] = qHTS Screen of the MIPE 4.0 Collection Against Ewings Sarcoma (TC32) (AID 1259256); further: nearly all actives have a fitted effect of over 45% in size; further: potency means the concentration at half of the fitted maximal effect;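 on viability (percent of control): 100% = DMSO-treated cells and 0% = medium-only wells without cells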
# In short: as §1
# [7] = qHTS assay to identify small molecule inhibitors of chordoma cells - UCH-2 (AID 1259356); further: series mostly up to about 46 µM; on the % scale 0 is the no-effect control and ±100 the full control effect
# [8] = NS1 protein of Zika virus - qHTS assay to identify small molecule inhibitors in human HEK 293 cells (AID 1347053); further: nearly all actives have a fitted effect of over 55% in size; further: potency means the concentration at half of the fitted maximal effect;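 on activity change, negative = inhibition: series mostly up to about 46 µM; plate controls were infected untreated cells for no effect and uninfected cells for full effect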
# In short: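 In this cell-based screen, HEK 293 cultures received compound for one hour before Zika MR766 at MOI = 0.5. NS1 was quantified 24 hours later by TR-FRET, normalized to virus-free wells and infected wells.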
# [9] = P-glycoprotein substrates identified in KB-8-5-11 adenocarcinoma cell line, qHTS therapeutic library screen (AID 1346987); further: nearly all actives have a fitted effect of over 65% in size; further: potency means the concentration at half of the fitted maximal effect
# In short: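 In this qHTS, P-gp-rich KB-8-5-11 cells received library compounds across a concentration range. Viability was quantified by luminescence after 72 h at 37 degree C.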
# [10] = Identifying Small Molecule Inhibitors of Pancreatic Cancer Stem Cells (A2780, Spheroid) (AID 1259357); details: Potency: A2780 spheroid viability;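 further: spheroids pre-formed over 14 days in stem cell medium on hydrogel; potency means the concentration at half of the fitted maximal effect; compound exposure lasted 48 h before the ATP luminescence read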
# In short: (§2)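 Endpoint: ATP-based luminescence, 48 h drug exposure. Bortezomib at 9.2 uM final as full-kill control; DMSO vehicle as negative control; activity normalized between vehicle and cell-free wells.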
# [11] = Identifying Small Molecule Inhibitors of Pancreatic Cancer Stem Cells (SN12C, Spheroid) (AID 1259360); details: Potency: SN12C spheroid viability; further: potency means the concentration at half of the fitted maximal effect
# In short: as §2
# [12] = Identifying Small Molecule Inhibitors of Pancreatic Cancer Stem Cells (A278, Adherent) (AID 1259361);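 further: viability read after 48 h compound exposure; nearly all actives have a fitted effect of over 35% in size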
# In short: (§3)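 Viability is scored by CellTiter-Glo luminescence 48 h after dosing, expressed as percent activity against vehicle and no-cell references. Spheroid formats rely on cells cultured 14 days in stem cell media beforehand.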
# [13] = P-glycoprotein substrates identified in KB-3-1 adenocarcinoma cell line, qHTS therapeutic library screen (AID 1346986);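 further: potency means the concentration at half of the fitted maximal effect; potency is for cytotoxicity meaning loss of cell viability; nearly all actives have a fitted effect of over 60% in size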
# In short: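 Using luminescence to quantify ATP, parental and P-gp-overexpressing KB cells were compared after 72 h compound titration. KB-8-5-11 was also run with the P-gp inhibitor tariquidar.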
# [14] = target: Atrial natriuretic peptide receptor 1 (Homo sapiens) (UniProt P16066); assay: Natriuretic polypeptide receptor (hNpr1) antagonism - Pilot screen (AID 1347049; calls by dose curve;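 further: HEK293 cells with hNpr1 and GloSensor cGMP luciferase stimulated by 0.1 nM hNppA; agonist-evoked cGMP luminescence read 20 min after hNppA addition; series mostly up to about 58 µM; on the % scale 0 is the no-effect control and ±100 the full control effect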)
# Atrial natriuretic peptide receptor 1 (Homo sapiens), sequence (P16066 whole entry, looked up): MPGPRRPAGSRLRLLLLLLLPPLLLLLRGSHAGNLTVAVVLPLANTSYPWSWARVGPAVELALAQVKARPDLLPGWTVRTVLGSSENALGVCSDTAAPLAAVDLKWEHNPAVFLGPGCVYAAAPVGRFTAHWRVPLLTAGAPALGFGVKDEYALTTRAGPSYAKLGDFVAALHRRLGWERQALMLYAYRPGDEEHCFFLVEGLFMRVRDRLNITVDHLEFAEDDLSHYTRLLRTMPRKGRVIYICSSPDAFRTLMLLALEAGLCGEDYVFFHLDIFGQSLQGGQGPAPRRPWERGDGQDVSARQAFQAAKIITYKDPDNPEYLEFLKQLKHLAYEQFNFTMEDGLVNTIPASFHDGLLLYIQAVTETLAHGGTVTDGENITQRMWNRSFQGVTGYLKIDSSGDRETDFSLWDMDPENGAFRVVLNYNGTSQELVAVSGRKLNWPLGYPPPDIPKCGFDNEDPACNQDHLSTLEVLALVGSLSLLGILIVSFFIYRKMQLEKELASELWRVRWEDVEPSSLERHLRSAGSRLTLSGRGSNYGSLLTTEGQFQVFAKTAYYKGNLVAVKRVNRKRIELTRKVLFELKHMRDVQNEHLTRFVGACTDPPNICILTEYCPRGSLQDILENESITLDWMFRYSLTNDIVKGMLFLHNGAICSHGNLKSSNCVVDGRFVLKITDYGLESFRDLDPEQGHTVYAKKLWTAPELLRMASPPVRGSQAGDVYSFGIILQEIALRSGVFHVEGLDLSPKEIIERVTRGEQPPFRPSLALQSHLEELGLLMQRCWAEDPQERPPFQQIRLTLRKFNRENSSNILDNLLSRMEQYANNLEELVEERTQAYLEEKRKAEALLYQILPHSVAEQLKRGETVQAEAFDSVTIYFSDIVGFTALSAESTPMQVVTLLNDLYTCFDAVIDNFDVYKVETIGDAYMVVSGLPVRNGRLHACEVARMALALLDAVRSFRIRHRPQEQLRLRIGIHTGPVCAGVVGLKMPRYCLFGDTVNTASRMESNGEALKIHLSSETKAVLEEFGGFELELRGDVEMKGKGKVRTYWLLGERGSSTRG
# In short: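 Cells expressing receptor plus cGMP biosensor are seeded and incubated overnight at 37C, then loaded with GloSensor reagent (2% final) at room temperature for 2 h. Library compounds go on for 30 min. A pre-read precedes agonist (hNppA, 0.1 nM final) and a 20-min readout.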
# [15] = target: Atrial natriuretic peptide receptor 2 (Homo sapiens) (UniProt P20594); assay: Natriuretic polypeptide receptor (hNpr2) antagonism - Pilot subtype selectivity assay (AID 1347050; calls by dose curve; further: on the % scale 0 is the no-effect control and ±100 the full control effect)
# Atrial natriuretic peptide receptor 2 (Homo sapiens), sequence (P20594 whole entry, looked up): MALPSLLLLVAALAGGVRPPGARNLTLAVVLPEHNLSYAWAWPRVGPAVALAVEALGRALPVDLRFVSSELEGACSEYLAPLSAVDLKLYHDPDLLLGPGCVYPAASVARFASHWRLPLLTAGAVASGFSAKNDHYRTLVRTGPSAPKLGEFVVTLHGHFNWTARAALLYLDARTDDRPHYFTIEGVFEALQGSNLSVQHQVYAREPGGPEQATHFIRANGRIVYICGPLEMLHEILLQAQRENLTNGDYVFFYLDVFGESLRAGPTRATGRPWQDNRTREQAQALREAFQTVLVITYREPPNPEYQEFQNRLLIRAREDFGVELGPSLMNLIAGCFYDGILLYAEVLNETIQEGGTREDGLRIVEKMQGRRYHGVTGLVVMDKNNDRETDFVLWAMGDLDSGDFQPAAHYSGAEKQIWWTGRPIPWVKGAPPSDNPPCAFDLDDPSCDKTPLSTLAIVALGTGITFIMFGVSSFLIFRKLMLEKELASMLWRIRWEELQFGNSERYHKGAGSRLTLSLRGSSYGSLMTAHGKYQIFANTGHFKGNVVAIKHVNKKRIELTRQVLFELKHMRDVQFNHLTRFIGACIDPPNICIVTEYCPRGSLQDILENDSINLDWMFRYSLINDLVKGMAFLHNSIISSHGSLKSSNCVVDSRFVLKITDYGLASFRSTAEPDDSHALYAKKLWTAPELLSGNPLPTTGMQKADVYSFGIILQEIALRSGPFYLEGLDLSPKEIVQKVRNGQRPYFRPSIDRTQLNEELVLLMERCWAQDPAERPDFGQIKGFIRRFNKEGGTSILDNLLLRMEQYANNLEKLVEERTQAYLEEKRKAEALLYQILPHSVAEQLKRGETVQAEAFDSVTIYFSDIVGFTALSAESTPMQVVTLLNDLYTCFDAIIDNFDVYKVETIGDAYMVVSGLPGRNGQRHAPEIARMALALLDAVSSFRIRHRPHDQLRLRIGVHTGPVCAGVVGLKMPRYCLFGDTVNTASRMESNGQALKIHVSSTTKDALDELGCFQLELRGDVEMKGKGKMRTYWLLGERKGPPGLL
# In short: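 Read-out: GloSensor luminescence (CCD imager), baseline vs post-stimulation. HEK293 cells expressing hNpr2; compounds pre-incubated 30-50 min at ambient temperature; hNppC 1 nM final, 20 min.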
# [16] = Identifying Small Molecule Inhibitors of Pancreatic Cancer Stem Cells (SN12C, Adherent) (AID 1259358);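 further: potency means the concentration at half of the fitted maximal effect; cell survival measured after 48 h of compound exposure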
# In short: as §3
# [17] = Identifying Small Molecule Inhibitors of Pancreatic Cancer Stem Cells (Panc1, Spheroid) (AID 1259359);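 further: potency means the concentration at half of the fitted maximal effect; compound exposure lasted 48 h before reading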
# In short: as §3
# [18] = Identifying Small Molecule Inhibitors of Pancreatic Cancer Stem Cells (Panc1, Adherent) (AID 1259362); details: Potency: viability; further: potency means the concentration at half of the fitted maximal effect
# In short: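 Adherent (2D) versus sphere (3D) formats; spheres generated 14 d in SCM beforehand. Compound transferred by pin tool after 4 h, 48 h incubation, CellTiter-Glo endpoint.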
smiles,measurement,setting,value
COc1c(N2C[C@@H]3CCCN[C@H]3C2)c(F)cc2c(=O)c(C(=O)O)cn(C3CC3)c12,Potency,[1],inactive
same,Potency,[2],inactive
same,Potency,[3],inactive
same,Potency,[4],inactive
same,Potency,[5],inactive
same,Potency,[6],inactive
same,outcome,[7],inactive
same,Potency,[8],inactive
COc1ccc(CC2c3cc(OC)c(OC)cc3CC[N+]2(C)CCC(=O)OCCCCCOC(=O)CC[N+]2(C)CCc3cc(OC)c(OC)cc3C2Cc2ccc(OC)c(OC)c2)cc1OC (stereo not given),"activity change, negative = inhibition",[1],18.4% [at 9.06 µM]
same,"activity change, negative = inhibition",[2],7.2% [at 9.06 µM]
same,viability (percent of control),[3],121% [at 5.15 µM]
same,viability (% of DMSO),[4],110% [at 5.15 µM]
same,viability,[5],117% [at 5.15 µM]
same,viability (percent of control),[6],123% [at 5.15 µM]
same,outcome,[7],inactive
same,Potency,[9],inactive
same,"activity change, negative = inhibition",[8],-9.69% [at 9.2 µM]
O=C(O)Cn1nnc(-c2cc(N3CCC(Oc4cc(F)ccc4Br)CC3)no2)n1,Potency,[1],inactive
same,Potency,[2],inactive
same,Potency,[3],inactive
same,Potency,[4],inactive
same,Potency,[5],inactive
same,Potency,[6],inactive
NC1(Cc2ccc(Cl)cc2)CCN(c2ncnc3[nH]ccc23)CC1,Potency,[1],inactive
same,Potency,[2],inactive
same,Potency,[3],16.6 µM (active)
same,Potency,[4],18.7 µM (active)
same,Potency,[5],16.6 µM (active)
same,Potency,[6],16.6 µM (active)
C[C@H]1C[C@@H]2[C@@H]([C@@H](O)C[C@@]3(C)[C@H]2CC[C@]3(O)C(=O)CO)[C@@]2(C)C=CC(=O)C=C12,Potency,[1],inactive
same,Potency,[2],inactive
same,Potency,[3],inactive
same,Potency,[4],inactive
same,Potency,[5],inactive
same,Potency,[6],inactive
same,outcome,[7],inactive
same,Potency,[9],inactive
same,Potency,[8],inactive
COc1cc(C(=O)N2CCC(N3CCN(C)CC3)CC2)ccc1Nc1ncc2c(n1)N(C)c1ccccc1C(=O)N2C,Potency,[1],inactive
same,Potency,[2],inactive
same,Potency,[3],13.2 µM (active)
same,Potency,[4],4.69 µM (active)
same,Potency,[5],9.35 µM (active)
same,Potency,[6],4.18 µM (active)
O=C(O)CO.[NH2-].[NH2-].[Pt+2],Potency,[1],inactive
same,Potency,[2],inactive
same,Potency,[3],inactive
same,Potency,[4],inactive
same,Potency,[5],inactive
same,Potency,[6],inactive
same,outcome,[7],inactive
same,Potency,[9],inactive
same,Potency,[8],inactive
CC=CC1=C(C(=O)O)N2C(=O)[C@H](NC(=O)[C@H](N)c3ccc(O)cc3)[C@@H]2SC1,Potency,[1],inactive
same,Potency,[2],inactive
same,Potency,[3],inactive
same,Potency,[4],inactive
same,Potency,[5],inactive
same,Potency,[6],inactive
same,outcome,[7],inactive
same,Potency,[9],inactive
same,Potency,[8],inactive
C[C@@]12O[C@@H](C[C@]1(O)CO)n1c3ccccc3c3c4c(c5c6ccccc6n2c5c31)CNC4=O,Potency,[1],inactive
same,Potency,[2],inactive
same,Potency,[3],1.18 µM (active)
same,Potency,[4],0.59 µM (active)
same,Potency,[5],0.296 µM (active)
same,Potency,[6],0.332 µM (active)
same,Potency,[10],23.5 µM (active)
same,Potency,[11],23.5 µM (active)
same,IC50 (viability decrease),[12],1.66 µM (active)
same,Potency,[13],0.206 µM (active)
same,Potency,[9],2.35 µM (active) and 1.46 µM (active)
same,Potency,[8],2.64 µM (active)
CC(C)(C)NC(=O)[C@H]1CN(Cc2cccnc2)CCN1C[C@@H](O)C[C@@H](Cc1ccccc1)C(=O)N[C@H]1c2ccccc2C[C@H]1O,Potency,[1],inactive
same,Potency,[2],inactive
same,Potency,[3],1.05 µM (active)
same,Potency,[4],1.18 µM (active)
same,Potency,[5],4.18 µM (active)
same,Potency,[6],1.32 µM (active)
same,outcome,[7],inactive
same,Potency,[9],23.5 µM (active)
CC[C@H](CO)Nc1nc(NCc2ccccc2)c2ncn(C(C)C)c2n1,Potency,[1],inactive
same,Potency,[2],inactive
same,Potency,[3],16.6 µM (active)
same,Potency,[4],20.9 µM (active)
same,Potency,[5],29.6 µM (active)
same,Potency,[6],20.9 µM (active)
same,Potency,[10],20.9 µM (active)
same,IC50 (viability decrease),[12],18.7 µM (active)
same,Potency,[9],18.7 µM (active)
same,Potency,[14],inactive
same,outcome,[15],inactive
same,Potency,[8],inactive
COc1cc2c(Oc3ccc(-c4cnc(Nc5ccc(F)cc5)n(C)c4=O)cc3F)ccnc2cc1OCCCN1CCOCC1,Potency,[1],inactive
same,Potency,[2],inactive
same,Potency,[3],20.9 µM (active)
same,Potency,[4],20.9 µM (active)
same,Potency,[5],18.7 µM (active)
same,Potency,[6],11.8 µM (active)
same,Potency,[16],5.9 µM (active)
same,Potency,[17],11.8 µM (active)
same,IC50 (viability decrease),[12],3.72 µM (active)
same,Potency,[9],13.2 µM (active)
CC(C)[C@H](C(=O)Nc1ccc(C(=O)NO)cc1)c1ccccc1,Potency,[1],inactive
same,Potency,[2],inactive
same,Potency,[3],0.833 µM (active)
same,Potency,[4],0.662 µM (active)
same,Potency,[5],0.526 µM (active)
same,Potency,[6],0.526 µM (active)
same,Potency,[16],3.72 µM (active)
same,IC50 (viability decrease),[12],0.833 µM (active)
same,Potency,[18],418 nM (active)
same,Potency,[9],1.48 µM (active)
COc1cc2c(Oc3ccc4[nH]c(C)cc4c3F)ncnc2cc1OCCCN1CCCC1,Potency,[1],inactive
same,Potency,[2],inactive
same,Potency,[3],23.5 µM (active)
same,Potency,[4],23.5 µM (active)
same,Potency,[5],23.5 µM (active)
same,Potency,[6],16.6 µM (active)
same,Potency,[16],2.35 µM (active)
same,IC50 (viability decrease),[12],16.6 µM (active)
same,Potency,[13],23.1 µM (active)
same,Potency,[9],23.5 µM (active) and 18.4 µM (active)
same,Potency,[8],inactive
COc1cc2ncn(-c3cc(OCc4ccccc4C(F)(F)F)c(C(N)=O)s3)c2cc1OC,Potency,[1],inactive
same,Potency,[2],inactive
same,Potency,[3],4.18 µM (active)
same,Potency,[4],1.48 µM (active)
same,Potency,[5],1.32 µM (active)
same,Potency,[6],1.32 µM (active)
same,Potency,[16],1.05 µM (active)
same,Potency,[11],inactive
same,IC50 (viability decrease),[12],1.48 µM (active)
same,Potency,[9],0.935 µM (active)
